Assay outcomes from PubChem.
This is a sample that favours compounds with a hit; in the whole collection about 13% have one here.
LASV entry inh: blocks Lassa virus binding to or entry into cells. Potency, µM (top dose mostly 37.9 µM), for the others: at the top dose activity change, negative = inhibition, actives largely listed as inhibitors. Lassa virus pseudotype entry inhibition, cell reporter. 1.2% of 300,000 active; calls by dose curve; tested in HEK293 cells; further: potency means the concentration at half of the fitted maximal effect; on the % scale 0 is the no-effect control and ±100 the full control effect; nearly all actives have a fitted effect of over 50% in size
CHX counter: affects cycloheximide protein synthesis inhibition readout, counter-screen; cell reporter, cycloheximide protein synthesis inhibition counterscreen; max response, %; 12% of 300,000 active; in the data active means max response mostly above about 13%, no sharp cut-off; inactive means mostly below about 14%; further: read at 38.3 µM for the half of the compounds with a filed dose; 0% is about no effect
Shiga inhibitor: inhibitors of Shiga toxin in Vero cells; Vero cells, Shiga toxin protein synthesis inhibition reporter; inhibition, % at 38.7 µM; 9.2% of 290,000 active; in the data active means inhibition mostly above about 28%, no sharp cut-off; inactive means mostly below about 43%; further: 0% is about no effect
FMDV inh: blocks foot and mouth disease virus | FMDV antiviral cell-based qHTS | Potency, µM (series often up to 57.9 µM), for the others: top-dose activity change, negative = inhibition, actives largely listed as inhibitors | 1.2% of 410,000 active | AID 1159524; calls by dose curve; tested in HEK293T cells; further: read-out not given here; potency means the concentration at half of the fitted maximal effect; on the % scale 0 is the no-effect control and ±100 the full control effect; nearly all actives have a fitted effect of over 45% in size
HCV inh: HCV inhibition; Huh7.5.1 HCVcc-Cre infection, luciferase reporter, 44 h; Potency, µM (series often up to 41.8 µM), without a hit: top-dose activity change, negative = inhibition, hits mostly inhibitors; 3.4% of 340,000 active; active means well fitted inhibition curve with a large enough effect; inconclusive means small, poorly fitted or top-dose-only effect, or another doubt; inactive means no such curve, though single readings can be large or run the other way; further: potency means the concentration at half of the fitted maximal effect; on the % scale 0 is the no-effect control and ±100 the full control effect
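1,000 cells/well; 4 h culture; + compound; + HCVcc-Cre (~0.5 moi); 44 h; luciferase substrate, RT 15 min; read 15 sec.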
MARV entry inh: blocks Marburg virus binding to or entry into cells; Marburg virus pseudotyped entry inhibition, cell reporter; Potency, µM (series often up to 37.8 µM), without a hit: at the highest dose activity change, negative = inhibition, hits mostly inhibitors; 1.8% of 300,000 active; AID 540276; calls by dose curve; tested in HEK293 cells; further: potency means the concentration at half of the fitted maximal effect; on the % scale 0 is the no-effect control and ±100 the full control effect
Starred values were filed as active, the others as inactive; ? = inconclusive; nt = no result shown; [ ] = another dose, or the depositor's remark.

SMILES | LASV entry inh | CHX counter | Shiga inhibitor | FMDV inh | HCV inh | MARV entry inh
Cc1nn(-c2nc3ccccc3[nH]2)c(N)c1-c1ccccc1 | ? | 42* | 67* | -14% | 32µM* | ?
CCOc1ccc(/C=C2\SC(N3CCCCC3)=NC2=O)cc1 | nt | 11 | 26 | 3% | ? | nt
O=C(CSCc1cccc(F)c1)N1CCN(c2ccccc2)CC1 | 19% | 41* | 83* | 29% | 13% | 10%
CCOC(=O)c1ccc(NC(=O)CC[C@@H](CC)C(=O)O)cc1 | nt | nt | nt | nt | nt | 3%
CCN(CC(=O)Nc1ccc2c(c1)OCCO2)S(=O)(=O)c1ccccc1 | ? | 24* | 37* | 37% | -4% | ?
O=c1c2ccccc2oc2ccc(NCCCn3ccnc3)cc12 | nt | 33* | 54* | -21% | ? | nt
Cc1sc2nc(SCCN(C)C)n(-c3ccccc3)c(=O)c2c1-c1ccc(F)cc1 | ? | 13 | -8 | -4% | 7.1µM* | ?
Cc1ccc(S(=O)(=O)N2CCN(C(=O)COC(=O)Cc3ccc(F)cc3)CC2)c(C)c1 | -12% | nt | nt | -9% | 6% | 5%
CCOc1ccc(C(=O)Nc2ccc3c(c2)OCCO3)cc1 | ? | 34* | 49* | -20% | -5% | ?
Cc1ccc(NC(=O)CCNC(=O)c2ccco2)cc1 | -3% | 11 | 8 | -13% | 9% | ?
O=c1oc2ccc(Br)cc2cc1-c1csc(-c2ccccc2)n1 | ? | nt | nt | -7% | nt | nt
Cc1ccc(CSc2nc3cccnc3n2Cc2ccc(C(=O)NCc3ccco3)cc2)cc1 | -1%[46.1 µM] | nt | nt | -14% | nt | nt
COc1cc(C(=O)NCCCNc2nc3cc(C)c(C)cc3cc2C#N)cc(OC)c1OC | ? | 10 | 38 | -27% | ? | ?
CCN(CC)S(=O)(=O)c1ccc2oc(SCC(=O)NC3CC3)nc2c1 | -2% | 2 | -11 | -14% | 11% | 5%
O=C(NCc1cccs1)c1ccc(CS(=O)(=O)c2ccc(Cl)cc2)o1 | 12µM* | -2 | -24 | -8% | 15% | -14%
COc1ccc2c(c1OC)C(=O)OC2Nc1nc(-c2cc3cc(Br)ccc3oc2=O)cs1 (centres undefined) | -12% | 37* | 80* | -2% | -6% | 22%[46.1 µM]
CC(C)C[C@@H](CSc1ccc(Br)cc1)N1CCN(CC(C)C)CCC1=O | nt | 18* | 75* | 5% | -17% | nt
CC(=O)/C(N=Nc1cccc(C(F)(F)F)c1)=C(\C)O | 11%[46.1 µM] | 1 | 11 | 4% | ? | 3%[46.1 µM]
Cc1nc2ccc(NC(=O)N3CCSCC3)cc2nc1C | 15% | -3 | 4 | 39% | 5% | 1%
Fc1cccc(NC(=S)NC2CCCCCCC2)c1 | nt | 35* | 75* | -6% | -28% | nt
COc1cc(-c2ccc3c(=O)c4ccccc4n(C)c3c2)cc(OC)c1OC | nt | 11* | 16 | ? | ? | nt
CCN1CCN(CC(=O)Nc2nc3ccc(C)cc3s2)CC1 | nt | 12 | 15 | 14% | ? | nt
CCN1CCN(C(c2ccc(C(F)(F)F)cc2)c2ccc3cccnc3c2O)CC1 (centres undefined) | ? | 3 | 21 | ? | 7.1µM* | ?
COc1cccc(OCCOc2c(OC)cccc2OC)c1 | 1% | 15 | 20 | 13% | -15% | 23%
Cc1ccc(-n2ncc3c(NCc4ccccc4)ncnc32)cc1 | ? | 111* | 103* | 9% | -9% | 5%
SMILES | LASV entry inh | CHX counter | Shiga inhibitor | FMDV inh | HCV inh | MARV entry inh
O=C(NCC1CCOCC1)c1ccc(OC2CCN(Cc3ccccn3)CC2)cc1 | nt | 1 | -3 | 4% | -1% | nt
Cc1ccc(NC(=O)CN2C(=O)N/C(=C/c3cc(C)n(-c4ccc(C(=O)O)cc4)c3C)C2=O)cc1 | 0% | 33 | 84* | -1% | 11% | ?
O=C(COC(=O)/C=C/c1cccc(C(F)(F)F)c1)NCCN1C(=O)CSC1=O | ? | nt | nt | -27% | 11% | ?
Cc1ccc(-c2csnn2)cc1 | nt | -1 | 28 | -9% | 10% | nt
CCN(CC)S(=O)(=O)c1cccc(NC(=O)CC2CCCC2)c1 | ? | -3 | 23 | 4% | -3% | 2%[46.1 µM]
O=C(Nn1cnnc1)c1ccc(F)c(S(=O)(=O)N2CCCCC2)c1 | 9% | -3 | -6 | -9% | 5% | 0%
CCN(CC)CCCNC(=O)c1c(O)c2ccccc2n(Cc2ccccc2)c1=O | ? | -3 | -11 | -17% | -20% | 14µM*
CN(C)C(=O)Nc1ccc(Oc2ccc(Cl)cc2)cc1 | nt | 20* | 14 | nt | nt | nt
CC1(C(=O)N2CCC(CC3CC(c4ccc(Cl)cc4)=NO3)(C(=O)NCC3CCCCC3)CC2)CC1 (centres undefined) | nt | -1 | -4 | -14% | ? | nt
Cc1[nH]c(=O)c(C#N)c(C)c1[N+](=O)[O-] | nt | -2 | -19 | -7% | 4% | nt
O=C(N/N=C/c1ccncc1)c1ccncc1 | ? | nt | nt | -9% | 14% | -3%[46.1 µM]
CCCCCn1c(SCc2ccncc2)nc2cc(C(=O)NCc3ccco3)ccc2c1=O | -6% | -1 | -9 | ? | 14µM* | -5%
CN=C1SC(CC(=O)Nc2cccc(C(F)(F)F)c2)C(=O)N1C (centres undefined) | -4% | -2 | -15 | ? | ? | -3%
Cc1cccc(-n2c(C)nc3cc(C(=O)NC4CCCCCC4)ccc32)c1 | 10%[46.1 µM] | nt | nt | 17% | nt | nt
COc1cccc(CNC(=O)Cc2c(C)c3ccc(OC)c(C)c3oc2=O)c1 | -3%[46.1 µM] | nt | nt | -18% | nt | 11%[46.1 µM]
CCCOc1ccc(N/C=C/C(=O)c2cc(OC)c(OC)c(OC)c2)cc1 | nt | 6 | nt | -21% | ? | nt
Cc1ccccc1CSc1nnc(-c2ccco2)n1Cc1ccco1 | -17% | -2 | 15 | 24% | -20% | -3%
O=C(O)/C=C\C(=O)Nc1cccc(NC(=O)c2ccccc2)c1 | 7%[46.1 µM] | 22* | 52 | -6% | 4% | 1%[46.1 µM]
CCCNc1nc2c(c(=O)n(C)c(=O)n2C)n1Cc1ccc(F)cc1 | nt | -3 | 17 | ? | 11µM* | nt
CN1CCN(C(=O)c2cc3c(=O)n4ccccc4nc3s2)CC1 | 12%[46.1 µM] | 12* | 49* | 36% | 5% | 18%[46.1 µM]
NC(=O)c1ccccc1OCC(=O)Nc1ccc(Cl)c(Cl)c1 | nt | 39* | 71* | 9% | -28% | nt
CCC(C)(C)n1nnnc1C(C(C)C)N(Cc1ccco1)Cc1cc2cc3c(cc2[nH]c1=O)OCO3 (centres undefined) | 2% | -1 | -14 | ? | 22µM* | 16µM*
CC(=O)c1ccc(OCC(=O)Nc2ccc3nc(C)sc3c2)cc1 | -20% | -3 | -3 | -4% | -11% | -2%
CC(CCc1ccccc1)NC(=O)CSc1n[nH]c(-c2ccccc2)n1 (centres undefined) | ? | nt | nt | -16% | nt | nt
Cc1ccc2c(C)c(C(=O)N(C)C(C)c3ccon3)oc2c1C (centres undefined) | -27% | 59* | 83* | 4% | -18% | ?
COc1cc(C(=O)Nc2cccc(-c3nc4cc(C)ccc4o3)c2C)cc(OC)c1OC | -18% | 2 | 37 | 7% | 2% | -9%
Cc1cccc(C(=O)Oc2ccc3ccc(O)cc3c2)c1 | nt | 25* | nt | 0% | ? | nt
CCOc1ccc(Br)cc1CC(=O)O | 2% | nt | nt | -17% | 22% | 11%
CCc1ccc(NC(=S)Nc2cccc(OC)c2)cc1 | -1% | 16* | 67* | 35% | 6% | 23%
